Experimental data from PubChem BioAssay (EPA / NIEHS).
Calls of active or inactive are those of the source. Rule for the calls: active = hit-call score of the fitted dose curve at least 0.9, where 1 is the maximum; inactive = score below 0.9.

Experiment: APR_HepG2_MicrotubuleCSK_24hr: Apredica 24-hour HepG2 Assay for Microtubule CSK Stabilty (AID 2282909)
Settings: HepG2 microtubule cytoskeleton imaging, actives raise or lower the signal
Procedure: APR_HepG2_24hr is a cell-based, multiplexed-readout assay that uses HepG2, a human liver cell line, with measurements taken at 24 hours after chemical dosing in a 384-well plate.APR_HepG2_MicrotubuleCSK_24hr is one of 10 assay component(s) measured or calculated from the APR_HepG2_24hr assay. It is designed to make measurements of protein conformation, a form of conformation reporter, as detected with fluorescence intensity signals by HCS Fluorescent Imaging technology.Data from the assay component APR_HepG2_MicrotubuleCSK_24hr was analyzed into 1 assay endpoint. This assay endpoint, APR_HepG2_MicrotubuleCSK_24hr, was analyzed with bidirectional fitting relative to DMSO as the negative control and baseline of activity. Using a type of conformation reporter, measures of protein for gain or loss-of-signal activity can be used to understand the signaling at the cellular-level. Furthermore, this assay endpoint can be referred to as a primary readout, because this assay has produced multiple assay endpoints where this one serves a signaling function. To generalize the intended target to other relatable targets, this assay endpoint is annotated to the cell morphology intended target family, where the subfamily is cell conformation.
Cells were treated with dimethyl sulfoxide (DMSO) as a solvent control at a final concentration of 0.5% v/v or with compounds in DMSO with a resulting final DMSO concentration of 0.5% v/v. Compound treatment was done at concentrations of 0.39, 0.78, 1.56, 3.12, 6.24, 12.5, 25, 50, 100, and 200 uM in duplicate on each plate. Cells were treated with compounds for 1, 24, or 72 hr. Carbonyl […] m-chloro-phenylhydrazone (CCCP) and taxol were used as positive controls for mitochondrial function and cytoskeletal stability, respectively; DMSO served as the negative control for this experiment. Cells were fixed by the direct addition of 50 uL formaldehyde in Hank's Balanced Salt Solution (HBSS) to a final concentration of 3.7%. After incubation in the fixation medium for 30 min at room temperature (293-298 K), cells were rinsed twice with HBSS and treated with cell permeabilization buffer (16 uL of 0.5% Triton X-100) for 10 min at room temperature (293-298 K) before labeling. For mitochondrial membrane potential and mitochondrial measurements, pre-fixed cells were incubated with 50 uL of MitoTracker Red CMXRos (Invitrogen) at a concentration of 250 nM for 30 min before fixation. In the remaining cases, post-fixed cells were labeled by incubation with a multiplexed mixture of primary antibodies in HBSS for 60 min at room temperature (293-298 K) to detect immunoreactivity of c-Jun (1:500), phospho-histone H3 (1:100), phospho-histone H2A.x (1:200), p53 (1:400), alpha-tubulin (1:200) and Hoechst 33342 (2 ug/mL). Cells were labeled for multiplexed imaging on two separate plates: a) Hoechst 33342, MitoTracker Red, phospho-histone H3, and alpha-tubulin, and b) Hoechst 33342, phospho-histone H2A.x, and c-Jun. A final rinse with HBSS (50 uL) was performed before analysis. The primary and secondary antibodies for the proteins were phospho-histone H3 (rabbit anti-phospho-histone H3 and FITC-donkey anti-rabbit IgG), phospho-histone H2A.x (mouse anti-phospho-histone H2A.x and FITC-donkey anti-mouse IgG), c-Jun (rabbit anti-phospho-c-Jun and Cy3-donkey anti-rabbit IgG), p53 (sheep anti-p53 and Cy5-donkey anti-sheep IgG), alpha-tubulin (mouse anti-alpha-tubulin and Cy5-donkey anti-mouse IgG). These antibodies are available as the CellCiphr HepG2 assay kit (Millipore).Digital images of each well were captured using a Cellomics ArrayScan VTI (Thermo Scientific Cellomics) (0.8 NA objective, 0.63x optical coupler, and XF-93 filter set) at 20x magnification. The images were acquired using the autofocus feature of the ArrayScan instrument, which entails the following steps. First, the camera focuses on channel 1 (Hoechst 33342), where nuclei are identified. Second, a Z offset of 1 um is used for capturing mitochondria (MitoTracker Red). […]

Row | Compound | AC50 | outcome
1 | O=P(Oc1ccccc1)(Oc1ccccc1)Oc1ccccc1 | 83 µM (active) | 
2 | c1nc[nH]n1 |  | inactive
3 | CCOS(=O)(=O)OCC |  | inactive
4 | O=[N+]([O-])c1ccc(Cl)c(Cl)c1 |  | inactive
5 | ClC1=C(Cl)C2(Cl)C3C(Cl)C(Cl)CC3C1(Cl)C2(Cl)Cl (stereo not given) | 156 µM (active) | 
6 | O=C(O)C1C(C(=O)O)C2(Cl)C(Cl)=C(Cl)C1(Cl)C2(Cl)Cl (stereo not given) |  | inactive
7 | c1ccc(OP(Oc2ccccc2)Oc2ccccc2)cc1 |  | inactive
8 | COCCOCCO |  | inactive
9 | Nc1ccc2ccccc2c1 |  | inactive
10 | ClC(Cl)(Cl)c1ccccc1 |  | inactive
11 | O=P1(N(CCCl)CCCl)NCCCO1 (stereo not given) |  | inactive
12 | CCCCc1ccccc1 |  | inactive
13 | c1ccc2c(c1)Nc1ccccc1S2 |  | inactive
14 | CSC(C)(C)C=NO |  | inactive
15 | ClC(Cl)c1ccccc1 |  | inactive
16 | CC(C)(C)OOC(C)(C)C |  | inactive
17 | CCC1(c2ccccc2)C(=O)N=C(O)NC1=O (stereo not given) |  | inactive
18 | CC(Cc1ccc(OCC(=O)O)cc1)NCC(O)c1csc(C(F)(F)F)n1 (stereo not given) |  | inactive
19 | CCCCN(CCCC)SN(C)C(=O)Oc1cccc2c1OC(C)(C)C2 |  | inactive
20 | CCNc1nc(Cl)nc(NC(C)(C)C)n1 |  | inactive

Row | Compound | AC50 | outcome
21 | CCCCN(CCCC)N=O |  | inactive
22 | c1cc2c3c(cccc3c1)CC2 |  | inactive
23 | CCCCCCCc1ccc(O)cc1 |  | inactive
24 | Cc1ccc(N)cc1N |  | inactive
25 | CC(Cl)(Cl)C(=O)O |  | inactive
26 | O=C(O)C(Cl)Cl |  | inactive
27 | CCOc1ccc(C(C)(C)COCc2cccc(Oc3ccccc3)c2)cc1 |  | inactive
28 | CN(C)C(=O)Cl |  | inactive
29 | [N-]=[N+]=[N-] |  | inactive
30 | Nc1ccc(Cl)cc1 |  | inactive
31 | CCN(CC)c1ccccc1 |  | inactive
32 | Nc1cc2c3c(c1)C(c1ccccc1)=N[C@@H](NC(=O)c1cccnc1)C(=O)N3CC2 |  | inactive
33 | CCOC(=O)c1ccccc1C(=O)OCC |  | inactive
34 | CCOP(=S)(Oc1ccc([N+](=O)[O-])cc1)c1ccccc1 (stereo not given) |  | inactive
35 | OCC1CO1 (stereo not given) |  | inactive
36 | Cc1cccc(N)c1 |  | inactive
37 | Cc1ccc([N+](=O)[O-])cc1C |  | inactive
38 | O=[N+]([O-])c1ccccc1 |  | inactive
39 | CCC(C)(C)c1ccc(O)cc1 |  | inactive
40 | CCCN(CCC)c1c([N+](=O)[O-])cc(C(C)C)cc1[N+](=O)[O-] |  | inactive
